# Compound activity deposited in PubChem BioAssay by National Center for Advancing Translational Sciences (NCATS).
# AMA1-RON2 inh = qHTS for Inhibitors of AMA1-RON; Towards Development of Antimalarial Drug Lead: Primary Screen. Plasmodium falciparum AMA1 (3D7) - RON2 peptide interaction. AlphaScreen AMA1-biotinylated RON2 peptide binding. Potency, µM (titrated, usually from 58.2 µM), without a hit: at the top dose activity change, negative = inhibition, most hits filed as inhibitors. actives 0.2% (n = 360,000). AID 720542, 2013;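 also: potency is read from the fitted curve at half-maximal effect; 0% = vehicle wells and -100% = peptide control; nearly all actives have a fitted effect of over 45% in size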
#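 AMA1 (3D7) with his tag at 25 nM final met compounds first, then biotinylated RON2 peptide at 25 nM; detection used donor plus acceptor beads, 10 µg/mL apiece, read by AlphaScreen after 30 min at room temperature.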
# Pf growth 96h = Primary qHTS for delayed death inhibitors of the malarial parasite plastid, 96 hour incubation; P. falciparum luciferase reporter growth, 96 h; Potency, µM (series often up to 28.7 µM), inactives show top-dose activity change, negative = inhibition, actives largely listed as inhibitors; actives 6.9% (n = 320,000); AID 504834, 2011; also: potency is read from the fitted curve at half-maximal effect; % is scaled to controls: 0 for no effect and ±100 for the full control effect
#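 Delayed-death screen, second-generation endpoint: infected erythrocytes, 2% hematocrit, 0.05% parasitemia final; 96 hours at 37 C, 5% CO2; luciferase detection reagent; luminescence decrease equals reduced growth.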
# Cycloheximide cs = Cycloheximide Counterscreen for Small Molecule Inhibitors of Shiga Toxin | cell reporter, cycloheximide protein synthesis inhibition counterscreen | max response, % | actives 12% (n = 300,000); in the data active = max response mostly above about 13%, no sharp cut-off; inactive = mostly below about 14%; also: read at 38.3 µM for the half of the compounds with a filed dose; 0% is about no effect
# Pf growth 48h = Primary qHTS for delayed death inhibitors of the malarial parasite plastid, 48 hour incubation | P. falciparum luciferase growth in erythrocytes, 48 h | Potency, µM (highest dose often 28.7 µM), for inactives: at the highest dose activity change, negative = inhibition, usual class: inhibitors | actives 5.9% (n = 310,000) | AID 504832, 2011; also: potency is read from the fitted curve at half-maximal effect; % is scaled to controls: 0 for no effect and ±100 for the full control effect
#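 In quantitative HTS format, infected erythrocytes bearing luciferase-reporter parasites were treated for a single generation at 37 C. Luminescence after adding detection reagent served as the growth measure.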
# Shiga inhibitor = A qHTS for Small Molecule Inhibitors of Shiga Toxin; Vero cells, Shiga toxin protein synthesis inhibition reporter; inhibition, % at 38.7 µM; actives 9.2% (n = 290,000); AID 2315, 2010; in the data active = inhibition mostly above about 28%, no sharp cut-off; inactive = mostly below about 43%; also: 0% is about no effect
# SARS PLP yeast = qHTS of Yeast-based Assay for SARS-CoV PLP; S. cerevisiae expressing SARS-CoV PLpro, growth rescue; Potency, µM (doses to about 32.9 µM), without a hit: at the highest dose activity, positive = growth rescue, hits mostly activators; actives 0.19% (n = 330,000); calls by dose curve; also: potency is read from the fitted curve at half-maximal effect; 0% is about no effect; nearly all actives have a fitted effect of over 55% in size
# Numbers without * were called inactive; u = inconclusive; x = not tested or not shown; + = active, no number; [ ] = another dose, or the depositor's remark. Sampled rows, rich in hits. Any-hit rate of the full collection: about 19%. Unless noted, calls follow the shape of the dose curve; as a rule, active = well fitted curve in the direction sought with a large enough effect; inconclusive = small, poorly fitted or top-dose-only effect, or another doubt; inactive = no such curve, though single readings can be large; an effect the other way counts as inactive or inconclusive.
SMILES,AMA1-RON2 inh,Pf growth 96h,Cycloheximide cs,Pf growth 48h,Shiga inhibitor,SARS PLP yeast
CCCc1c(C(=O)OCC)[nH]c2c1C(=O)CCC2,0%,u,-2,x,10,-29%
CCCN(CCC)CCNC(=O)C1CCN(Cc2nc(-c3ccc(Cl)cc3)oc2C)CC1,-11%,u,-3,4.7µM*,26,-1%
O=C(Cn1ncc2c([nH]c3ccccc32)c1=O)NCCCN1CCN(c2ccccc2)CC1,-11%,3%,8,-16%,15,-4%
COc1ccccc1N(O)C1CC(=O)N(c2ccc(F)cc2)C1=O (stereo not drawn),1%,43%,32*,9%,61*,-36%
Clc1ccc(Nc2nnc(Cc3ccncc3)c3ccccc23)cc1,x,6.7µM*,x,13µM*,x,x
O=S(=O)(c1ccc(Cl)cc1)N1CCCN(c2nc3ccc(Cl)cc3s2)CC1,-6%,4%,-1,0%,-7,-1%
Cn1c(SC2CCCCC2=O)nnc1-c1ccccc1F (stereo not drawn),14%,-6%,21,17%,34,0%
COc1ccccc1NC(=O)COc1ccc(/C=N/NC(=O)c2cccnc2)cc1,3%,31%,7,7%,-12,1%
Cc1cc(C)cc(NC(=O)CCn2cnc3cc(C)c(C)cc32)c1,-5%,u,-3,-2%,-10,-3%
Cc1c(Br)ccc(NC(=O)CCN2C(=O)C3C4CCC(C4)C3C2=O)c1C (stereo not drawn),-1%,83%,19*,65%,34*,10%
CCCc1cc(=O)oc2cc(OC(=O)CN3C(=O)NC4(CCCC4)C3=O)ccc12,-13%,u,x,-14%,x,x
COc1ccc(C(=O)Nc2cc(C)nn2-c2nc3ccccc3[nH]2)c(OC)c1,101%,-131%,20*,u,20,1%
O=C(NC(=S)NCCC1=CCCCC1)c1ccccc1Br,-27%,u,27*,u,9,-2%
O=C(NCc1cccnc1)c1ccc(NC(=O)c2ccc([N+](=O)[O-])cc2)cc1,0%,-20%,4,u,-21,0%
C=CCn1c(C)cc(-c2csc(NC)n2)c1C,-1%,u,1,u,-4,-2%
COc1ccc(NC(=O)CN(C)C(=O)CCc2c[nH]c3ccccc23)cc1,3%,18%,-3,0%,6,0%
Cc1ccc(C2N(c3ccc(F)cc3)C(=O)C3CCCN32)cc1 (stereo not drawn),-3%,-5%,0,x,9,3%
CCCCCNC(=O)c1cccc(S(=O)(=O)N2CC3(C)CC2CC(C)(C)C3)c1 (stereo not drawn),7%,u,x,u,x,-1%
O=C(COC(=O)c1ccc(S(=O)(=O)N2CCCC2)cc1)Nc1ccccc1,-20%,-5%,x,-9%,x,2%
O=C(CCNC(=O)c1ccc([N+](=O)[O-])cc1)NCc1cccs1,-7%,x,x,x,x,4%
CCCCN(C)CC(O)Cn1cc(/C=C/C(=O)c2ccc(C)cc2)c2ccccc21 (stereo not drawn),-16%,-8%,0,9.3µM*,3,-2%
CCN(CC)CCNC(=O)C(=O)Nc1cc2c3c(c1)CCC(=O)N3CCC2,5%,23%,9,5%,-5,3%
Cc1ccc(C)n1-c1cccc(C(=O)Nc2ccccc2)c1,1%,u,18*,u,37,0%
CSCCCNC(=O)c1ccc(OC2CCN(CCc3ccccc3)CC2)cc1,-4%,13µM*,31*,u,93*,0%
CCC(C)(C)NC(=O)COc1ccc(C(=O)c2ccccc2)cc1,7%,-12%,22*,-17%,54,-10%
SMILES,AMA1-RON2 inh,Pf growth 96h,Cycloheximide cs,Pf growth 48h,Shiga inhibitor,SARS PLP yeast
Oc1ccc(-c2nc(-c3ccc(F)cc3)c(-c3ccncc3)[nH]2)cc1,-1%,13µM*,x,u,x,x
CCCCC(=O)OCc1nc(N)nc(Nc2ccccc2C)n1,48%,-2%,58*,0%,+,17%
Cc1cccc(COc2ccc(/C=N/NC(=O)c3nnn(-c4nonc4N)c3COc3ccc(F)cc3)cc2)c1,-10%,-1%,16*,7%,31,0%
CCOC(=O)c1ccc(N2C(=O)c3n[nH]c(C)c3C2c2ccc(OC)cc2)cc1 (stereo not drawn),0%,u,8,u,-28,1%
Fc1ccc(N=c2ssnc2Cl)c(F)c1,-10%,17%,19*,u,43,-3%
CCN(CCn1cccn1)C(=O)CCc1nnc(C2(c3ccc(Cl)cc3)CCC2)o1,-3%,28%,41*,-10%,92*,0%
CC1=C(C#N)C(c2cccnc2)C2=C(CC(c3ccc(Cl)cc3)CC2=O)N1 (stereo not drawn),1%,6.6µM*,-7,x,-11,12%
O=C(N/N=C/c1cn(Cc2ccccc2)c2ccccc12)c1cccnc1,42%,15%,8,u,14,-4%
O=C1c2ccccc2C(=O)N1CCC(=O)N1CCc2ccccc21,-7%,x,x,x,x,x
C#CCNC(=O)C1=C[C@H](c2csc3ccccc23)[C@@H](CCCO)[C@H](OCC)O1,-6%,u,1,0%,-6,-1%
COc1ccc(NC(=O)COc2ccc(/C=N/NC(=O)c3cccnc3)cc2OC)cc1,27%,28%,10,9%,32*,-6%
CN1CCN(S(=O)(=O)c2cccc(C(=O)NCCC3=CCCCC3)c2)CC1,30%,9%,x,-20%,x,1%
CC12CCC(c3c(C(=O)O)nn(-c4ccc(F)cc4)c31)C2(C)C (stereo not drawn),0%,x,-4,-2%,-27,-2%
ONC(=Nc1ccc(Cl)cc1)c1ccccc1,-3%,55%,18*,54%,7,-6%
Cc1nnc(NC(=O)c2nc(S(=O)(=O)Cc3ccccc3)ncc2Cl)s1,60%,-10%,63*,1%,86*,4%
CC(C)C(=O)N1CCC2(CC1)Oc1ccc(F)cc1C(=O)C21CC(c2cccnc2)=NO1 (stereo not drawn),x,20%,-2,-12%,3,2%
CCOC(=O)c1sc2nc(C)n(N)c(=O)c2c1C,3%,37%,5,32%,-9,0%
O=[N+]([O-])c1ccc(COc2ccc(-c3[nH]ncc3-c3ccccc3)c(O)c2)cc1,83%,6.6µM*,-2,13µM*,-14,14%
CN(C)S(=O)(=O)c1cc(NC(=O)C2=COCCO2)ccc1Cl,-1%,12µM*,x,-16%,x,2%
CCO[C@H]1OC(C(=O)NC2CC2)=C[C@@H](c2csc3ccccc23)[C@@H]1CCCO,-1%,0.19µM*,-2,u,-14,1%
COc1ccccc1C(=O)Nc1ccc(C(=O)/C=C/c2cccs2)cc1,0%,u,18*,0%,22,-19%
Cc1ccc(C(=O)Nc2ccc3cn[nH]c3c2)cc1S(=O)(=O)N1CCCCC1,5%,x,38*,-9%,76*,-5%
